Source: PubChem BioAssay
DUSP3 inh: DUSP3 (human) phosphatase inhibition. AID 1654. P51452. inhibition, % at 13.3 µM. 290,000 tested, 0.52% active. recombinant VHR phosphatase, pNPP absorbance; in the data active means inhibition above about 50%
BoNT F protease: BoNT F light chain protease inhibition; inhibition, % at 10 µM; 360,000 tested, 0.22% active; Multiplex microsphere protease cleavage assay, flow cytometry; in the data active means inhibition above about 35%, passing the limit was not always enough; inconclusive means no clear call, values can overlap the other calls; further: plate controls were buffer without enzyme for full effect and enzyme alone for no effect
Autofluor counter: compound fluorescence in toxin protease inhibitor counterscreen; 360,000 tested, 3.1% active; compound autofluorescence counterscreen, microsphere flow cytometry; hits give high values; fluorescence intensity (concentration not given with the values); in the data active means fluorescence intensity above about 16000; inconclusive means no clear call, values can overlap the other calls
Anthrax LF prot: inhibitors of Bacillus anthracis lethal factor protease; multiplex microsphere protease cleavage assay, LF; P15917; AID 588501; 360,000 tested, 0.12% active; inhibition, % at 10 µM; further: plate controls were buffer without enzyme for full effect and enzyme alone for no effect
Target sequence (P15917 whole entry, looked up): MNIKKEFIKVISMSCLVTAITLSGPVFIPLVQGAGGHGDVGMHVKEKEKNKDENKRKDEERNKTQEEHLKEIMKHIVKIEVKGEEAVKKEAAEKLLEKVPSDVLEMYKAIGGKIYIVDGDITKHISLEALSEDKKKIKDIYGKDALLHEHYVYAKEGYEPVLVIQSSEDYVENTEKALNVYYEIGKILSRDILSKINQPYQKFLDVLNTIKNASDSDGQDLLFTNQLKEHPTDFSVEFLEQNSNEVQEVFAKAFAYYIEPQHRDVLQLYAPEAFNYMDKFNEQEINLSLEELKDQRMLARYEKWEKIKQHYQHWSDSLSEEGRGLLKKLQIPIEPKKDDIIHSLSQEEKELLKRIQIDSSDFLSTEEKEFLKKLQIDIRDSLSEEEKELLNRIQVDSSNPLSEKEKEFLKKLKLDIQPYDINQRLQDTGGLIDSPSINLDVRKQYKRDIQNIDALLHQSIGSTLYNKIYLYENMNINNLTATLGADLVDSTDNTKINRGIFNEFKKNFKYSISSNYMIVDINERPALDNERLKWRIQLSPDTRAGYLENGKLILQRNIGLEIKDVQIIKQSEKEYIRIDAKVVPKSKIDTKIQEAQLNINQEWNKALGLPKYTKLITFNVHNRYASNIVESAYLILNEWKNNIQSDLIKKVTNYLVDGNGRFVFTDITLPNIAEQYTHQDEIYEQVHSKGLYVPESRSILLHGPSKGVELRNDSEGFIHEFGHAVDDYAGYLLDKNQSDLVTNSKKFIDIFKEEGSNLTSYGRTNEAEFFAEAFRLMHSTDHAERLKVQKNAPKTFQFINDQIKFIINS
MazEF act: increases E. coli MazEF RNase cleavage of RNA; activation, % at 20 µM; 350,000 tested, 0.32% active; FAM/BHQ RNA-DNA oligo cleavage fluorescence, 5 h; in the data active means activation above about 50%
BoNT A protease: BoNT A light chain protease inhibition. multiplex microsphere protease substrate cleavage, flow cytometry. inhibition, % at 10 µM. 360,000 tested, 0.17% active. AID 588499; further: plate controls were buffer without enzyme for full effect and enzyme alone for no effect
* marks the source's active call; other numbers are inactive results; ? = inconclusive; · = no result given; ! = not confirmed by another sample. In the library only some 4% were active in any assay of this set; here they are far more common. Unless noted, no stated cut-off is given here; in the data, active means inhibition above about 30%; inconclusive means no clear call, values can overlap the other calls; inactive means below that.

SMILES | DUSP3 inh | BoNT F protease | Autofluor counter | Anthrax LF prot | MazEF act | BoNT A protease
O=C(NC1CCCCCCC1)C1CCN(c2nc3ccccc3o2)CC1 | -1 | -6 | 17616* | -3 | -2 | -4
O=C(Nc1ccc2c(c1)CCC2)c1cnc(Cl)c(Cl)c1 | 29 | -1 | 3979 | -1 | -10 | 0
COc1ccccc1CNc1ccccc1F | 30 | 2 | 3692 | -7 | 4 | 0
Cc1cn(C(=O)c2ccccc2)c(=S)n1-c1ccc(Cl)cc1 | 22 | -2 | 17230* | -3 | 3 | -2
Cc1cccc(NC(=O)c2cc([N+](=O)[O-])ccc2NC2CCCCC2)c1 | 1 | -12 | 1988 | 0 | -2 | 2
Cc1[nH]nc(N=CC2=C(O)CC(C)(C)CC2=O)c1-c1ccc(Cl)cc1 | 16 | -6 | 20907*! | 3 | 2 | ?
Cn1cccc1Cc1nnc(SCC(=O)N2CCOCC2)n1CCc1ccccc1 | 34 | 0 | 6002 | -6 | 11 | 0
CCOc1ccc(N2CC(C(=O)Nc3ccc(N4CCOCC4)cc3)CC2=O)cc1 (stereo not given) | -5 | -2 | ? | 5 | 1 | 1
c1ccc(-c2ccc3c(c2)NCCN3)cc1 | 52* | 7 | 3280 | -14 | -10 | -2
O=C(NCCS(=O)(=O)N1CCN(c2cccc(Cl)c2)CC1)c1cc(=O)c2ccccc2o1 | 13 | 0 | 5692 | -1 | -10 | 0
O=C(Nc1ccccc1C(=O)O)c1cccc(NC(=O)c2ccc(Br)o2)c1 | 5 | 11 | 2174 | -3 | -11 | 0
COc1ccc(N2CCN(Cc3cc4c(cc3O)CCC4)CC2)cc1 | 3 | -5 | 22399* | 0 | 6 | -4
CCS(=O)(=O)N1Cc2ccccc2CC1C(=O)N1CCN(c2ccccc2)CC1 (stereo not given) | 52* | 2 | ? | 14 | -2 | 0
COc1ccc(Nc2nc(N)nc(CSc3nnc(C)s3)n2)cc1 | 31 | -2 | 3284 | -4 | -6 | -1
COc1cc(NC(=O)C(C)Oc2ccccc2)c(OC)cc1NC(=O)c1ccccc1 (stereo not given) | 14 | 0 | ? | -1 | 1 | 10
Cn1c(SCC(=O)N/N=C/C=C/c2ccccc2[N+](=O)[O-])nc2ccccc21 | 13 | -3 | 2441 | -1 | 12 | -1
CCOc1ccc(/C=N/NC(=S)Nc2c(C)cccc2C)cc1 | -4 | -8 | 2990 | 0 | 2 | -1
COc1ccc(OCC(O)CN2CCN(c3ncccn3)CC2)cc1 (stereo not given) | 8 | -8 | 2268 | 0 | -5 | 0
COC(=O)CN1C(=O)C2(C(C#N)=C(N)Oc3ccccc32)C2=C1CC(C)(C)CC2=O (stereo not given) | -4 | 3 | 22010* | -3 | 2 | 2
CCOC(=O)C1=C(C)OC(=Cc2ccccc2)C1=O | · | -2 | 3955 | 4 | 4 | 0
CCCn1c(N2CCN(CC(=O)Nc3ccc4c(c3)OCCO4)CC2)nc2ccccc21 | -8 | -18 | 6956 | -18 | 6 | 1
COCCOC(=O)c1c(C)oc2ccc(OC(=O)c3cccs3)cc12 | 17 | 2 | 22293* | 3 | 3 | 2
CC1CN(C(=O)c2cc3cc([N+](=O)[O-])ccc3s2)CC(C)O1 (stereo not given) | 38 | -3 | 3892 | -3 | 161* | 1
O=C(CSc1nc2ccccc2c(=O)n1Cc1ccc(C(=O)NC2CC2)cc1)NCc1ccco1 | 2 | 3 | 19257* | 1 | -24 | 3
C=CCn1c(Cc2cccs2)nnc1SCC(=O)c1ccc(F)cc1 | 15 | -17 | 9208 | -6 | 5 | -1
SMILES | DUSP3 inh | BoNT F protease | Autofluor counter | Anthrax LF prot | MazEF act | BoNT A protease
COc1ccc(NC(=O)c2oc3ccccc3c2C)c(OC)c1 | 10 | -3 | 22634* | 0 | 12 | ?
COc1ccc(CNC(=O)c2sc(=S)n(-c3ccc(OC)cc3)c2N)cc1 | 36 | 1 | 19355* | -4 | -6 | 2
COC(=O)CN(C(=S)Nc1ccc(F)cc1)C1CC(=O)N(c2ccc(OC)cc2)C1=O (stereo not given) | 5 | -3 | 22916* | -1 | -5 | ?
O=C1c2oc3ccccc3c(=O)c2C(c2cccc(F)c2)N1CCCO (stereo not given) | 13 | -4 | 2179 | -1 | 5 | -1
CC1CCCC(NC(=O)CSc2n[nH]c(N)n2)C1C (stereo not given) | · | 2 | 3427 | -3 | 7 | 0
CCOC(=O)C1CCN(C(=O)c2ccc3c(c2)OCCO3)CC1 | · | -4 | 4181 | 3 | 0 | 0
CCC(C)(C)n1nnnc1CN1CCC(NC(=O)c2ccccc2C)CC1 | 13 | -7 | 8605 | -10 | 9 | 0
COC(=O)/C=c1\sc2n(c1=O)C(C)=CC(C)(C)N=2 | 13 | 2 | 19740* | -7 | -5 | 3
O=C(COc1ccccc1)N=C1SC2CS(=O)(=O)CC2N1c1ccc(F)cc1 (stereo not given) | 54* | 4 | 5507 | 3 | 1 | 1
NC(N)=Nc1nc2ccc([N+](=O)[O-])cc2[nH]1 | 27 | 0 | 2933 | 8 | -5 | 4
CSc1ccc(/C=C(/NC(=O)c2ccccc2)C(=O)N2CCN(C)CC2)cc1 | 12 | -2 | 4126 | -6 | -1 | -1
C[C@H](N)c1nnc(SCc2ccc(Cl)cc2Cl)o1 | 4 | -10 | 25593* | -4 | 1 | -5
O=S(=O)(c1ccc(Cl)s1)N1CCC(Cc2ccccc2)CC1 | 16 | -5 | 23306* | 0 | -2 | -3
CCOC(=O)c1oc2ccccc2c1NC(=O)c1ccc2c(c1)OCO2 | 7 | -5 | 24146* | -2 | -1 | -4
CCOC(=O)C1=C(C)NC(C)=C(C(=O)OCC)C1c1cccc(C)n1 | -9 | -5 | 6096 | 3 | 4 | 0
COc1ccc(CNCCSc2nnnn2C)cc1OC | -16 | 0 | 19838* | 0 | 1 | 2
CC1=C(C(=O)N2CCOCC2)C(c2ccccc2F)C2=C(CC(C)(C)CC2=O)N1 (stereo not given) | 8 | 2 | 19197* | -3 | 8 | 2
C=CCN1C(=O)CS/C1=N/c1nccs1 | 9 | -6 | 21993* | -2 | 3 | -6
CCOc1ccc(NC(=O)CSc2nc3ccccc3c(=O)n2CCCC(=O)NCC2CCCO2)cc1 (stereo not given) | 2 | -9 | 4218 | -5 | -3 | -1
COC(=O)CN1C(=O)C(C)(C)Oc2ccc(C(=O)NC3CC3)cc21 | -1 | -3 | 22838* | 0 | -12 | ?
CCOC(=O)c1c(C)c(C(=O)NCC2CCCO2)c(C)n1CC (stereo not given) | -5 | -6 | 10685 | -3 | -3 | 0
Cc1nn(-c2ccccc2)c(Cl)c1/C=N/N1CCN(c2ccccn2)CC1 | 24 | 0 | 2574 | -1 | 4 | -1
COc1ccc(NC(=O)CSc2nnc(-c3ccccc3C)n2N)cc1 | 4 | -2 | 22454* | -1 | 1 | -2
COc1ccc(C2c3c(nc[nH]c3=O)Oc3nc[nH]c(=O)c32)cc1 | -15 | 24 | 3616 | 13 | · | 0
